Screening data: PubChem, several laboratories
This is a sample that favours compounds with a hit; in the whole collection about 2.3% have one here.
Calb FLC: C. albicans growth modulation with fluconazole | C. albicans CaCi-2 (fluconazole-resistant clinical isolate) + fluconazole, Alamar Blue growth, 48 h | growth inhibition, % (no concentration beside the values) | 300,000 compounds, 0.57% hits;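 active means growth inhibition above about 58% in most replicates, limit read from the data, passing the limit was not always enough; inconclusive means exactly half the replicates above a set limit; inactive means most replicates below a set limit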;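 further: all wells also contain fluconazole at 8 µg/ml as a sub-toxic cotreatment; 0% = median of DMSO wells and 100% = median of geldanamycin control wells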
IDE cell inh: inhibitors of human insulin-degrading enzyme in cells | HEK cells, FAbetaB cleavage, fluorescence polarization | P14735 | inhibition, % at 5.59 µM | 320,000 compounds, 0.41% hits;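 active means percent inhibition above the average of all tested compounds plus 3 SD, set per screening campaign, cut at about 16% in these data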;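 further: IDE supplied by intact live HEK cells; FP after avidin binding of uncleaved biotin substrate so inhibition keeps polarization high; 0% = DMSO wells and 100% = 60 µM reference IDE inhibitor Ii1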
Rpn11 inh: Rpn11 (human) deubiquitinase inhibition. O00487. human 26S proteasome, Ub4-pepOG fluorescence polarization; 20S core pre-blocked with epoxomicin. inhibition, % at 20 µM. 360,000 compounds, 0.59% hits. AID 588493;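 active means inhibition at 20 µM, scaled to each plate's controls, above about 33%, limit read from the data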
Rin1 Abl inh: human Rin1-Abl interaction inhibition | P00519+Q13671 | TR-FRET Rin1/Abl binding, biochemical | inhibition, % at 7.35 µM | 360,000 compounds, 0.4% hits; in the data active means inhibition above about 5%, passing the limit was not always enough
IDE cell activ: activators of human insulin-degrading enzyme in cells; activation, % at 5.96 µM; AID 493087; 340,000 compounds, 0.073% hits; HEK cells, FAbeta-B cleavage, fluorescence polarization; 0% vehicle, 100% cell-free pure enzyme wells;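 active means activation above the mean of all tested compounds plus 3 SD, set per screening campaign, cut at about 17% in these data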
TPT1 inhibitor: C. albicans TPT1 enzyme inhibition | recombinant caTPT1, FP RNA substrate dephosphorylation | inhibition, % at 5 µM | 300,000 compounds, 0.81% hits;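 active means inhibition above the mean of all tested compounds plus 3 SD, set per screening campaign, cut at about 24% in these data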;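 further: plate controls were DMSO alone for no effect and ferristatin control at 100 nM for full effect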
Rpn11 confirm: Rpn11 inhibition confirmation, single concentration. AID 602318. shares compounds with Rpn11 inh. inhibition, % at 20 µM. 1,900 compounds, 29% hits. purified human 26S proteasome, Ub4-pepOG fluorescence polarization; proteasome pretreated with epoxomicin
MMP-2 counter: MMP-2 (human) inhibition counter-screen. shares compounds with Rpn11 inh. recombinant MMP-2, FRET peptide cleavage fluorescence. inhibition, % at 20 µM. 1,900 compounds, 4% hits. AID 602330;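 further: human MMP-2 activated beforehand with APMA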
Target sequence (P08253 whole entry, looked up): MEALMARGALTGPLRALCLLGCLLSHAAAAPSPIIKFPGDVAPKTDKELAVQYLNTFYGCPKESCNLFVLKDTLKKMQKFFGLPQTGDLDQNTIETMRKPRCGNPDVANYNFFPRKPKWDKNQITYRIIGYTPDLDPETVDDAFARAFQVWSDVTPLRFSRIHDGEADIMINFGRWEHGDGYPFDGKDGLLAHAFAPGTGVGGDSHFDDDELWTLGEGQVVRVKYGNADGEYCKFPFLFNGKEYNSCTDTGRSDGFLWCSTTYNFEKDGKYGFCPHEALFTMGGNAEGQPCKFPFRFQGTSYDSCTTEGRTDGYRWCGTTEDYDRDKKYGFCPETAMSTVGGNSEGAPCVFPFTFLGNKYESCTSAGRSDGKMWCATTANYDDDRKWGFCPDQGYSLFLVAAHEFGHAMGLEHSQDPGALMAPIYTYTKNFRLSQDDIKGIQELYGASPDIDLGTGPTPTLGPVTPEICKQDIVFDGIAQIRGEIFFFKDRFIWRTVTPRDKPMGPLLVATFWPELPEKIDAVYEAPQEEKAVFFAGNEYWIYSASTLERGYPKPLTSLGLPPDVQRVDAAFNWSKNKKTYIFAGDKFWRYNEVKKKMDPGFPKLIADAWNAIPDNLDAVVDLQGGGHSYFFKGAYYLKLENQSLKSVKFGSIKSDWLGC
Thrombin inh: counter-screen for RPN11 inhibitors: inhibition of bovine thrombin | shares compounds with Rpn11 inh | bovine thrombin cleavage of Ub4-pepOG, fluorescence polarization | inhibition, % at 20 µM | 1,900 compounds, 13% hits | AID 602333;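 active means mean inhibition at least 40% at 20 µM, or signal 3 deviations below plate average, so some actives read negative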;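 further: plate controls were thrombin with DMSO for no effect and buffer wells lacking thrombin for full effect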
Starred values were filed as active, the others as inactive; i = inactive; ? = inconclusive; · = no result shown; + = active, no number. Unless noted, no stated cut-off is given here; in the data, active means inhibition above about 40%; inactive means the rest.

SMILES	Calb FLC	IDE cell inh	Rpn11 inh	Rin1 Abl inh	IDE cell activ	TPT1 inhibitor	Rpn11 confirm	MMP-2 counter	Thrombin inh
O=C(Nc1cccc(S(=O)(=O)N2CCCC2)c1)[C@@H]1O[C@H](CO)[C@@H](O)[C@H]1O	·	·	-1	1	·	·	·	·	·
COc1ccc(-c2[nH]c(-c3ccc(C)cc3)nc2SCC(=O)Nc2nccs2)cc1	31	0	84*	1	0	-1	6	37	-3
COc1ccc(N2CCN(C(=O)Cc3ccc(S(=O)(=O)N4CCOCC4)s3)CC2)cc1	-19	9	48*	1	-1	15	12	33	2
Cc1cc(Br)ccc1OCC(=O)NNC(=O)c1ccc(NC(=O)C2CC2)cc1	-12	1	55*	2	5	2	14	-24	-2
Cc1cccc2c1c1ccc3c(c1n2C)C(=O)C=CC3=O	·	·	42*	2	0	·	12	-1	11
Cn1c(SCC(=O)NCC2CCCO2)ncc(C(=O)Nc2ccc(Cl)cc2)c1=O (stereo not drawn)	-1	-1	64*	1	-2	3	11	-47	-3
O=C(Nc1ccc(Oc2ncnc3cc(Cl)ccc23)nc1)c1cccs1	0	7	50*	-1	-6	9	5	-2	-2
Cc1nc(NC(=O)c2ccco2)sc1-c1csc(Nc2ccc(Cl)cc2)n1	4	9	42*	1	0	-4	12	35	-5
N#CC(c1ccc(N)cc1)C(CC(=O)c1ccccc1)c1ccccc1 (stereo not drawn)	·	·	3	-2	·	·	·	·	·
Cc1cc(Br)ccc1SCC(=O)OC/C(O)=C(\C#N)c1nc2ccccc2[nH]1	2	4	46*	2	4	17	18	-44	0
CC(C)Nc1ncnc2c1ncn2[C@H]1CN(Cc2ccc(Cl)cc2)C[C@@H](CO)O1	·	·	-3	6	·	·	·	·	·
Cc1cccc(C)c1NC(=O)CCCN1C(=O)C(c2ccccc2)Oc2cccnc21 (stereo not drawn)	-6	1	-8	-1	-2	-3	·	·	·
CCOc1cc(N2CCOCC2)c(OCC)cc1NC(=O)c1cc(S(=O)(=O)N2CCOCC2)ccc1C	·	4	-4	-4	4	·	·	·	·
Cc1ccc(NC(=O)CCC(=O)OCc2ccc(Br)cc2)cc1	-10	0	-2	5	3	-2	·	·	·
Cc1ccc(-c2csc(Nc3ccc(S(N)(=O)=O)cc3)n2)o1	5	2	46*	1	-2	14	0	-1	-6
CNc1ccc2nnc(C(F)(F)C(F)(F)C(F)(F)F)n2n1	23	5	106*	4	0	6	-5	29	-15
Cc1nn(-c2ccc(F)cc2)c(Cl)c1C(=O)OC(C)C(=O)N(C)C1CCCCC1 (stereo not drawn)	·	1	4	0	1	·	·	·	·
Cc1csc(SCC(=O)Nc2oc(C)c3c(C)n[nH]c(=O)c23)n1	-2	-6	2	-1	-4	-4	·	·	·
CCCCc1ccc(-c2csc(/C(C#N)=C\c3ccc(C)o3)n2)cc1	15	-4	62*	-1	-11	4	12	-5	6
C[C@H](CO)N1C[C@H](C)[C@H](CN(C)Cc2cncnc2)Oc2ncc(C#CC3(O)CCCC3)cc2C1=O	·	·	-5	1	·	·	·	·	·
Cn1cncc1C#Cc1ccc2cc(C3(O)CCCCC3)oc(=O)c2c1	·	-4	47*	7	6	·	90*	6	31
Cc1[nH]n(-c2nc(-c3ccc(Cl)cc3)cs2)c(=O)c1N=Nc1ccc(O)cc1	-3	2	42*	-6	·	7	-5	-24	-3
CN(Cc1ccccc1)C(=O)COC(=O)c1cc(=O)[nH]c2ccccc12	·	2	-7	-3	-1	·	·	·	·
O=C(CN1C(=O)C2C3C=CC(C3)C2C1=O)Nc1nc(SCc2ccc(Cl)cc2)n[nH]1 (stereo not drawn)	-21	0	112*	-5	3	0	1	29	4
COc1cc(/C=C/C(=O)OCC(=O)Nc2ccc3c(c2)OCCO3)ccc1O	-27	2	-5	-3	4	2	·	·	·
SMILES	Calb FLC	IDE cell inh	Rpn11 inh	Rin1 Abl inh	IDE cell activ	TPT1 inhibitor	Rpn11 confirm	MMP-2 counter	Thrombin inh
Cn1cc(/C=C2/SC(=O)N(CC(=O)Nc3ccc4c(c3)OCO4)C2=O)c2ccccc21	-10	1	4	3	2	2	·	·	·
CCN1CCc2nc(NC(=O)C(c3ccccc3)c3ccccc3)sc2C1	6	-11	43*	-1	2	19	10	-19	-3
COc1cc(/C=C2\SC(N3CCC(C)CC3)=NC2=O)ccc1O	6	15	65*	-5	-16	8	34	-15	28
Cc1cccc(Cn2c(NC3CCCC3)nc3c2c(=O)[nH]c(=O)n3C)c1	·	·	-11	-4	·	·	·	·	·
CCCCn1c(N)c(N(CCOC)C(=O)CN(C)CC(=O)Nc2ccc(Cl)c(Cl)c2)c(=O)[nH]c1=O	·	1	-3	-1	3	·	·	·	·
CCCC(C)NC(=O)Cn1c(=O)c2c(ncn2CCC(C)C)n(Cc2ccccc2)c1=O (stereo not drawn)	-9	-1	0	0	1	-1	·	·	·
CN(C(=O)c1ccc(-c2nn(C)c(=O)c3ccccc23)cc1)C1CCCCC1	11	9	-2	0	-5	-4	·	·	·
Cc1ccccc1Sc1ccc(N)cn1	-12	0	60*	-2	·	13	9	-33	-2
Cc1c(OCC(N)=O)ccc2c(-c3ccccc3)cc(=O)oc12	15	3	58*	-3	1	1	47*	-25	3
CN(C)c1ccc(C=C2C(=O)OC(C)(C(C)(C)C)OC2=O)cc1 (stereo not drawn)	3	4	2	-1	4	15	·	·	·
CCOC(=O)C1=CCN(S(=O)(=O)c2ccccc2Br)C1c1ccc(Cl)c(Cl)c1 (stereo not drawn)	·	·	-3	3	·	·	·	·	·
Cc1cccc(-n2c(C)cc(/C=C3/C(=N)N4C(c5ccccc5)=CSC4=NC3=O)c2C)c1	-12	1	57*	-1	3	-1	-6	-37	-26
COc1ccc(C(=O)CC(=O)c2ccc(F)cc2)cc1	-1	-8	-4	-2	·	2	·	·	·
CCN(CC)CCOC(=O)c1ccc(N/C=C(/C#N)c2nc(-c3ccc(OC)c(OC)c3)cs2)cc1	15	1	95*	-13	9	2	70*	-93	57*
